Experimental data as given in PubChem BioAssay AID686970 (National Center for Advancing Translational Sciences (NCATS), 2013).
The whole screen tested about 360,000 compounds, of which about 6,000 (1.7%) were called active. Inconclusive results (about 8%) are left out. The call rests on the fitted dose curve; in most records, active means well fitted cell-killing curve with a large enough effect; inconclusive means small, poorly fitted or top-dose-only effect, or effect the other way; inactive means flat fitted curve, though single readings scatter. The list comes from a sample in which actives are over-represented; it also holds similar structures and randomly drawn compounds. A call without a number means that no potency is given here.

experiment: qHTS for induction of synthetic lethality in tumor cells producing 2HG: qHTS for the HT-1080-NT fibrosarcoma cell line; conditions: HT-1080-NT fibrosarcoma viability, CellTiter-Glo ATP luminescence, 48 h; series mostly up to 46.1 µM;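 further: NT is the 2HG producing partner of a matched IDH1 knockdown line; nearly all actives have a fitted effect of over 55% in size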
Summary of the method: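 A 48-hour cytotoxicity screen used HT-1080-NT cells plated 2 hours before compound delivery. ATP-based CellTiter-Glo luminescence measured viability, normalized to DMSO and no-cell controls.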
Potency means the concentration at half of the fitted maximal effect.

Structure (SMILES)	Potency
CC(=O)Nc1ccc(S(=O)(=O)N(C)c2nc3ccccc3nc2Cl)cc1	inactive
Cc1ccc2sc(N(CCN(C)C)C(=O)/C=C/c3cccs3)nc2c1C	inactive
Cc1cc(C)nc(N(C#N)CC(=O)Nc2ccccc2)n1	inactive
COc1ccccc1-n1nnnc1SCC(=O)NC(=O)Cc1ccccc1	inactive
COc1ccc(C(O)C(O)(C(=O)OC(C)C)c2ccc(C)cc2)cc1 (stereo not drawn)	inactive
CC(=O)c1ccc(Nc2nc(C(N)c3ccccc3)cs2)cc1 (stereo not drawn)	inactive
CCOC(=O)/C(=N\Nc1cc(Cl)ccc1Cl)N1CCN(C)CC1	16.4 µM (active)
CC(C)c1cc(CN2CCOCC2)cc(C(C)C)c1O	inactive
COC(=O)C1=CN(Cc2ccc(OC)c(OC)c2)C=C(C(=O)OC)C1c1cccs1	inactive
O=C(Nc1cc(C(F)(F)F)ccc1Cl)C(=O)N1CCCCC1	inactive
CC(=O)Nc1cccc(Nc2ccc(C#N)cc2)c1	inactive
O=C(NCc1ccccc1Cl)c1csc([C@@H]2O[C@H](CO)[C@@H](O)[C@H]2O)n1	inactive
CCCNC(=O)C1(C)CCN(C(=O)c2ccccc2OC(F)(F)F)C1 (stereo not drawn)	inactive
COc1cccc(C(O)c2nc(-c3ccc(C)c(C)c3)cs2)c1 (stereo not drawn)	inactive
Cc1ccc(S(=O)(=O)N2[C@@H](Cc3ccccc3)CO[C@H]2CC(=O)OCc2ccccc2)cc1	inactive
O=C(NC(c1ccc(-c2ccccc2)cc1)c1cnccn1)C1CCN(CCOc2ccc(Cl)cc2Cl)CC1 (stereo not drawn)	20.6 µM (active)
COc1ccc(-c2ccc(CN3C(C(C)C)C(=O)N(Cc4cn(CC5CCCCC5)nn4)CCS3(=O)=O)cc2)cn1 (stereo not drawn)	inactive
OC[C@@H]1CN(Cc2ccc(-c3ccccc3)cc2)C[C@H](n2cnc3c(NC4CCCC4)ncnc32)O1	9.2 µM (active)
O=C(COC(=O)Cc1ccc(Cl)cc1Cl)NCc1ccco1	inactive
O=C(Nc1ccc(OC(F)(F)F)cc1)c1ccc2c(c1)no[n+]2[O-]	18.4 µM (active)
Clc1cccc(N=C2NN=C(c3ccc4c(c3)OCCO4)CS2)c1	10 µM (active)
COc1cccc(OCCOc2cccc(/C=N/n3cnnc3)c2)c1	inactive
CCCCn1nnnc1C1(C)CCC(=O)N1Cc1ccc(OC)c(OC)c1 (stereo not drawn)	inactive
COc1ccc(C(N)c2csc(NC(=O)Nc3cccc(C(F)(F)F)c3)n2)cc1 (stereo not drawn)	20.6 µM (active)
COC(=O)C[C@@H]1C=C[C@@H](NC(=O)c2cccnc2)[C@@H](CO)O1	inactive
CCCCn1nnnc1C(c1ccccc1)N1CCN(c2ccccc2OC)CC1 (stereo not drawn)	inactive
CC1(C(=O)NS(=O)(=O)c2cccc(F)c2)CCN1C(=O)Cc1ccc(Cl)cc1Cl (stereo not drawn)	inactive
COC(=O)c1ccc2c(c1)S(=O)(=O)NC2C (stereo not drawn)	inactive
